The whole screen tested about 330,000 compounds, of which about 10,000 (3%) were called active.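 The calls were made as follows: active = inhibition of at least 50% at 8 µM in the primary screen; inactive = the rest.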 The list comes from a sample in which actives are over-represented; it also holds similar structures and randomly drawn compounds.
Each compound was assayed against Protein Mdm4 (Homo sapiens) + E3 ubiquitin-protein ligase Mdm2 (Homo sapiens) (UniProt O15151+Q00987) (assay: inhibitors of human Mdm2-MdmX association, primary screen, cell-based, luminescence, split luciferase, SaOS-2, uHTS (AID 485346)). Settings: SaOS-2 split-luciferase Mdm2/MdmX complementation, at 8 µM, stronger effect = higher value.
Protein Mdm4 (Homo sapiens) + E3 ubiquitin-protein ligase Mdm2 (Homo sapiens), sequence (O15151 whole entry, looked up): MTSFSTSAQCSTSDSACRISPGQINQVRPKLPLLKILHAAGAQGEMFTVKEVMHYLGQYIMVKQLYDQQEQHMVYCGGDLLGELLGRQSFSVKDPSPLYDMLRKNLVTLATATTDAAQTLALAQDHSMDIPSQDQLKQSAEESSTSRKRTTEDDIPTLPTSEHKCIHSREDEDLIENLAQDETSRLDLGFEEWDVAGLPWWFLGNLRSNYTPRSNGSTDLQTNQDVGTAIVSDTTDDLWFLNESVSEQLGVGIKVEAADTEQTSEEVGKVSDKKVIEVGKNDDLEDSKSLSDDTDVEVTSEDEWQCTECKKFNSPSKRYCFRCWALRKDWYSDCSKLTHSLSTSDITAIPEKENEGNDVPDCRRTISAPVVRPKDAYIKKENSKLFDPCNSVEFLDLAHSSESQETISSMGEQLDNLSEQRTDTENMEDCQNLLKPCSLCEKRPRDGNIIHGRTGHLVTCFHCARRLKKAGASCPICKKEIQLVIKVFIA
Protein Mdm4 (Homo sapiens) + E3 ubiquitin-protein ligase Mdm2 (Homo sapiens), sequence (Q00987 whole entry, looked up): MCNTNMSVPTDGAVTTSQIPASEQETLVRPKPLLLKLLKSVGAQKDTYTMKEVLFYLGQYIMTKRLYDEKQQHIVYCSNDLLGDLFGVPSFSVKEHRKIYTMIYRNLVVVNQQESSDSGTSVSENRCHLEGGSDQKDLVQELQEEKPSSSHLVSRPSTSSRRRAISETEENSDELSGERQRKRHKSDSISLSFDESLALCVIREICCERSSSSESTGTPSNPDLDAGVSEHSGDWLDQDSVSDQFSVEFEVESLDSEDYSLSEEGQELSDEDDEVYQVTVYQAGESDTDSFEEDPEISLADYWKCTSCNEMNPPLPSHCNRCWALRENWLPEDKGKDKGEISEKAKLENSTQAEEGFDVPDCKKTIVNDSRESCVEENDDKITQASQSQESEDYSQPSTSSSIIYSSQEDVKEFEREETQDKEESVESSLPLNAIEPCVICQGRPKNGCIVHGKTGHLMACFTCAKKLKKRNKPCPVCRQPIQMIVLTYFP

Compound	inhibition
Cc1cc(NC(=O)COC(=O)/C=C/c2ccc(C)o2)no1	8.11% (inactive)
OC(COc1ccc(Br)cc1)CN1CCCC1 (stereo not given)	2.28% (inactive)
NNC(=O)c1nnn(-c2nonc2N)c1CN1CCCC1	4.39% (inactive)
O=C(C1CC(=O)N(C2CCCC2)C1)N1CCN(c2cccc(C(F)(F)F)c2)CC1 (stereo not given)	4.03% (inactive)
Cc1c(CC(=O)NCCCCCC(=O)O)c(=O)oc2cc3occ(-c4ccccc4)c3cc12	7.02% (inactive)
COc1cccc2sc(N(CCCN(C)C)C(=O)CCS(=O)(=O)c3ccccc3)nc12	73.6% (active)
CC(C)(Oc1ccc(Cl)cc1)C(=O)OCC(=O)NCCc1ccc(S(N)(=O)=O)cc1	-3.95% (inactive)
COc1cc2c(cc1OC)CN(C(=O)c1ccc(S(=O)(=O)N3CCCCCC3)cc1)CC2	11% (inactive)
O=C1/C(=C\Nc2ccccc2)CCN1c1ncccn1	-11.4% (inactive)
CCc1ccc(CN(C)C(C)C(=O)Nc2ccc(S(=O)(=O)N3CCCC3)cc2)cc1 (stereo not given)	20.1% (inactive)
CSCC[C@H](NC(=O)NCc1cccs1)C(=O)O	3.11% (inactive)
Cc1ccc2[nH]c(=O)c(CN(CC3COCCO3)C(=O)Nc3ccccc3C)cc2c1 (stereo not given)	6.03% (inactive)
CC[C@H]1OC(=O)[C@H](C)[C@@H](O[C@H]2C[C@@](C)(OC)[C@@H](O)[C@H](C)O2)[C@H](C)[C@@H](O[C@@H]2O[C@H](C)C[C@H](N(C)C)[C@H]2O)[C@](C)(O)C[C@@H](C)[C@@H]2N[C@@H](COCCOC)O[C@H]([C@H]2C)[C@]1(C)O	-10.6% (inactive)
CC1=C(C(=O)OCc2ccccc2)C(c2ccc(C(F)(F)F)cc2)NC(=O)N1CCCCCC(=O)O (stereo not given)	4.93% (inactive)
Cc1cccc(NC(=S)NCc2ccc3[nH]c4c(c3c2)CCCC4)c1	63.6% (active)
Cc1ccc(S(=O)(=O)N2CCCCC2)cc1C(=O)N1CCN(CCO)CC1	18.6% (inactive)
Cc1cc(C)n(-c2ccc(C(=O)O)cc2[N+](=O)[O-])n1	-9.75% (inactive)
O=C(CCCN1C(=O)/C(=C/c2ccco2)SC1=S)Nc1ccccc1	68.6% (active)
C=C1CCC(N(O)c2cc(C)on2)C(=C)CCC2C1CC2(C)C (stereo not given)	-8.29% (inactive)
Cc1ccc2nc(-c3ccncc3)cc(C(=O)Nc3ccc(OC(F)F)cc3)c2c1	37.3% (inactive)
C=CCn1c(C)cc(C(=O)CN2C(=O)c3ccccc3C2=O)c1C	68% (active)
CCCc1nc(NCc2ccc3c(c2)OCO3)c2nnn(Cc3ccccc3Cl)c2n1	75.2% (active)
CC(C(=O)Nc1ccc(F)c(F)c1F)N1CCCCCC1 (stereo not given)	24.1% (inactive)
COc1ccc(-c2cc(C(=O)Nc3ccccc3O)c3ccccc3n2)cc1	9.09% (inactive)

Compound	inhibition
Cc1ccc(OCc2nnc(NC(=O)OCC(C)C)s2)cc1	-16.4% (inactive)
CCN1C(=O)/C(=C\N2CCN(c3cccc(Cl)c3)CC2)SC1=S	64.2% (active)
CCOC(=O)NC(=O)C(=CNc1cccc(OC)c1)C(=O)NC(=O)OCC	9.28% (inactive)
Cc1nc(N2CCN(c3ccccn3)CC2)c2c(C)c(C(=O)Nc3ccc(F)cc3)sc2n1	35.2% (inactive)
CCOc1cc(NC(=S)NCCCN(C)C)c(OCC)cc1NC(=O)C1CC1	3.9% (inactive)
CC(=NCC1CCCO1)c1c(O)[nH]c(=O)[nH]c1=O (stereo not given)	60.2% (active)
CCOc1ccc2nc(N(CCCN(C)C)C(=O)c3ccc(C(=O)c4ccccc4)cc3)sc2c1	48.2% (inactive)
Cc1ccc(S(=O)(=O)/N=S(\C)C(C)C)cc1 (stereo not given)	20.8% (inactive)
N#Cc1ccc(Oc2cc(C(F)(F)F)nc(-c3ccccn3)n2)cc1	11.2% (inactive)
c1coc(CNc2ncnc3ccccc23)c1	-3.14% (inactive)
Cc1ccc(-c2csc(NC(=O)Cn3[nH]c(=O)c4ccccc4c3=O)n2)cc1	31.2% (inactive)
CCCc1ccc(C(=O)COC(=O)CN2C(=O)NC3(CCCCC3C)C2=O)cc1 (stereo not given)	11.7% (inactive)
c1ccc(-c2cnc(CN3CCN(c4ccccc4)CC3)o2)cc1	-0.44% (inactive)
C/C(=N\NC(=O)c1ccoc1C)c1ccccc1O	49.2% (inactive)
COCc1nnc(NC(=O)c2ccc3c(c2)OCO3)s1	-40.4% (inactive)
Oc1ccccc1CN1CCN(C(c2ccccc2)c2ccccc2)CC1	19.1% (inactive)
O=C(Nc1ccc(Cl)cc1)Nc1nnc(/C=C/c2ccccc2)s1	84.4% (active)
COc1cc2c(cc1OC)CN(C(=O)c1cc(S(=O)(=O)N3CCCCC3)ccc1Cl)CC2	20.3% (inactive)
CC1(C(=O)OCC(=O)Nc2ncc(Cl)cc2Cl)CC1(Cl)Cl (stereo not given)	-3.51% (inactive)
CC(CNC(=O)c1ccc(N)cc1)NC(=O)c1ccc(N)cc1 (stereo not given)	-17.5% (inactive)
CCCCCCSc1ccc(-c2nc3ccc(Cl)cn3c2NCc2ccccc2)cc1	-24.5% (inactive)
O=C(NCc1nnc(SCC(=O)N2CCCCCC2)o1)c1ccc(F)cc1	10.6% (inactive)
COc1ccc(C(=O)NC2CCCc3c2cnn3-c2cccc(C)c2C)c(OC)n1 (stereo not given)	97.7% (active)
O=C(NN=C1CCC(=NNC(=O)c2cccnc2)CC1)c1cccnc1	-0.152% (inactive)

Compound	inhibition
COc1cccc(CNC(=O)CN2C(=O)NC(Cc3ccccc3)(c3ccccc3)C2=O)c1 (stereo not given)	-11% (inactive)
O=C(Nc1ccc2c(c1)OCCO2)C1CCCN(c2ncccn2)C1 (stereo not given)	-64.3% (inactive)
O=C1NC(c2ccccc2)Oc2ccccc21 (stereo not given)	12.9% (inactive)
COC(=O)c1c(NC(=O)COc2ccc(Cl)cc2Cl)sc2c1CC(C)(C)NC2(C)C	100% (active)
C=CCC[C@@H](Cc1ccc(F)cc1)C(=O)OC[C@H](Cc1c[nH]c2ccccc12)NC(=O)[C@@H](CC=C)CC(=O)N(CCO)Cc1ccccc1	87.5% (active)
O=C(CCSCCc1ccccn1)Nc1nccs1	-7.99% (inactive)
Cc1ccc(-c2nc3ccccc3[nH]2)cc1NC(=O)c1sc2ccccc2c1Cl	99.3% (active)
COc1ccc(C(=O)NCc2nnc(SCC(=O)Nc3cccc(OC)c3)o2)cc1	20.2% (inactive)
CN(C)CCNC(=O)/C(=C/c1cccc([N+](=O)[O-])c1)NC(=O)c1ccccc1	-8% (inactive)
CCN(CC)S(=O)(=O)c1ccc(NC(=O)c2cccnc2Cl)c(NC(=O)c2cccnc2Cl)c1	94.7% (active)
NC(=O)C1(C(N)=O)OC1c1ccc(Cl)cc1Cl (stereo not given)	20.9% (inactive)
CCO[C@@H]1OC(C(=O)NCc2nc3ccccc3[nH]2)=C[C@H](C2CCCCC2)[C@H]1CCCO	18.5% (inactive)
Cc1cccc(C(=O)Nc2ccc(C(=O)N/N=C/c3cccc(C)n3)cc2)c1	8.86% (inactive)
O=C(Cc1ccc(S(=O)(=O)N2CCOCC2)s1)NCCOc1ccccc1F	11.2% (inactive)
O=C(CN1C(=O)C2C3C=CC(C3)C2C1=O)Nc1nc(-c2ccccn2)cs1 (stereo not given)	33.1% (inactive)
COC(=O)c1cc(NC(=O)Cc2ccccc2[N+](=O)[O-])ccc1Cl	-1.62% (inactive)
CCOC(=O)NNC(=O)c1ccc(Cl)cc1	9.31% (inactive)
COc1ccc(NS(=O)(=O)c2cc(NC(=O)COc3ccccc3F)ccc2OC)cc1	14.4% (inactive)
O=C(COC(=O)C1CC2C=CC1C2)Nc1ccccc1 (stereo not given)	-11.4% (inactive)
CC1=CC(=C(C#N)c2nc3ccccc3s2)C=C(C)N1c1ccc(F)cc1F	12.5% (inactive)
CCC(=O)NCc1cc(-c2nn(C)c(=O)c3ccccc23)ccc1OC	20.9% (inactive)
CC1CCC2CCCCC2N1C(=O)c1cc([N+](=O)[O-])cc([N+](=O)[O-])c1 (stereo not given)	5.25% (inactive)
O=C(c1cc(=O)c2ccccc2o1)N1CCN(c2ccccc2)CC1	17.2% (inactive)
COCCCNC(=S)NCCNc1nc2cc(C)c(C)cc2cc1C#N	-28.9% (inactive)

Compound	inhibition
COc1cc(C(=O)NCc2nnc(SCC(=O)Nc3nc4ccc(C)cc4s3)o2)cc(OC)c1OC	53.5% (active)
O=C(/C=C/c1ccc(Cl)c([N+](=O)[O-])c1)c1cccnc1	84.3% (active)
Cc1cc(C(=O)N/N=C\C(Br)=C\c2ccccc2)c(C)o1	-18.5% (inactive)
OCC[C@H]1C[C@H](O)[C@@H](O)[C@]2(CCCCO2)O1	-0.668% (inactive)
COc1cccc2cc(C(N)=O)/c(=N\NC(=O)c3ccccc3)oc12	56.6% (active)
CCCN=C1N(C)C[C@@H]2[C@@H]3C(=O)N(Cc4ccccc4)C(=O)[C@@H]3[C@](C)(C(=O)OC)N12	-2.26% (inactive)
CCN1C(=O)c2cccc3c(S(=O)(=O)Nc4ccccc4O)ccc1c23	62.5% (active)
Cc1cc(C)cc(OCC(=O)Nc2cc(NC(=O)COc3cc(C)cc(C)c3)cc(C(=O)O)c2)c1	5.1% (inactive)
CC1CCCN(CC(O)COCc2ccccc2)C1 (stereo not given)	3.39% (inactive)
Cc1cc2[nH]ncc2cc1NC(=S)NC(=O)c1ccccc1	35% (inactive)
Cc1ccc(C(=O)NCC(=O)O)s1	14% (inactive)
COc1ccc(/C=C/C(=O)N2CCCC2)cc1OC	5.87% (inactive)
COc1cc(/C=N/NC(=O)c2ccoc2C)ccc1OCCN1CCCCC1	7.93% (inactive)
CCOc1ccc(-n2c(O)c(/C=N/Nc3nc(C)cc(C)n3)c3ccccc3c2=O)cc1	65.3% (active)
Cc1nc2ccccc2c(=O)n1NC(=O)c1ccccc1	-5.89% (inactive)
O=C(COc1ccccc1F)Nc1nc(-c2ccccn2)cs1	72.2% (active)
COc1ccc2cc1Oc1ccc(cc1)C[C@H]1c3cc(c(OC)cc3CCN1C)Oc1c(O)c(OC)cc3c1[C@H](C2)N(C)CC3	98.4% (active)
CCOc1ccc(N/C=C/C(=O)c2cc(OC)c(OC)c(OC)c2)cc1	28.5% (inactive)
C/C(CC(=O)Nc1ccc(N(C)C)cc1)=N\NC(=O)c1ccccc1F	11.6% (inactive)
COc1cc(N=Cc2c(O)c3ccccc3oc2=O)c(OC)cc1Cl	20.6% (inactive)
O=S(=O)(Nc1cc(Cl)ccc1N1CCOCC1)c1ccccc1Cl	1.14% (inactive)
CCC(C)N1C(=O)S/C(=C/c2ccc(Sc3nc4ccccc4[nH]3)o2)C1=O (stereo not given)	89.2% (active)
COCC1CCCN(C(=O)c2ccc3oc(C(C)C)nc3c2)C1 (stereo not given)	28.6% (inactive)

— PubChem BioAssay AID485346 (Sanford-Burnham Center for Chemical Genomics, 2010)
